# Assay outcomes: PubChem, several laboratories
# Sampled rows, rich in hits. Any-hit rate of the full collection: about 2.7%.
# MPTP block: mitochondrial permeability transition pore inhibitors, primary screen, biochemical, isolated mouse mitochondria, absorbance; Ca2+ swelling absorbance, 30 min; inhibition, % at 10 µM; 360,000 compounds, 1.4% hits;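 active means inhibition of 50% or more, scaled per plate between neutral and stimulator controls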;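 further: 0% = DMSO wells given calcium and 100% = 1 mM EGTA wells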
# ATG4B inh: ATG4B protease inhibitors, primary screen, biochemical, fluorescence, uHTS | inhibition, % at 8.33 µM | AID 504462, 2011 | ATG4B cleavage of LC3-PLA2, NBD-HPC fluorescence, 1 h | 340,000 compounds, 0.51% hits | Cysteine protease ATG4B (Homo sapiens), Q9Y4P1; in the data active means inhibition above about 40%
# SKN-1 block: suppressors of acrylamide-induced Pgst-4::GFP reporter in worms, primary screen, SKN-1 inhibitor project, whole organism, uHTS, GFP/RFP fluorescence ratio, strain VP596 | C. elegans VP596 Pgst-4::GFP/RFP ratio, 24 h | inhibition, % at 21.8 µM | 360,000 compounds, 0.49% hits | AID 624304, 2012;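 active means interference check ratio from 0.5 to 1.5 plus GFP to RFP signal ratio inhibition reaching or exceeding a fixed threshold, cut at about 30% in these data, passing the limit was not always enough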
# F508del corr: F508del CFTR correction, initial screen, CFBE line, single point; CFBE cells, YFP halide quenching; stimulated with forskolin plus potentiator P3; % fluorescence drop versus neutral controls; activity (quench increase), % at 7.58 µM; 350,000 compounds, 0.36% hits;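 active means mean added fluorescence quench of at least 8% versus neutral control, with both replicates also reaching 8%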;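 further: cells transiently co-express mutant CFTR-F508del with the halide-sensitive YFP; corrector assay measuring rescue of mutant channel to the surface after 24 h compound exposure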
# CendR NRP1 mod: modulators of CendR peptide binding to NRP-1, primary screen, biochemical, fluorescence polarization, uHTS; FAM-RPARPAR peptide binding to NRP-1; inhibition, % at 25 µM; 360,000 compounds, 0.85% hits; AID 602438, 2012;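 active means inhibition or corrected inhibition above about 18%, plus a signal ratio from 0.5 to 1.5, limit read from the data, passing the limit was not always enough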
# Numbers without * were called inactive; · = no result shown.
SMILES,MPTP block,ATG4B inh,SKN-1 block,F508del corr,CendR NRP1 mod
CC[C@@H](C)CN1C(=O)N[C@@H](CCc2ccccc2)C(C(C)=O)=C1C,0,-13,10,1,28*
O=C(N[C@@H]1CC[C@H](CCNS(=O)(=O)c2ccc(F)cc2)O[C@@H]1CO)C1CC1,·,·,·,1,·
COc1ccc(NC(=S)N(Cc2cccc(Br)c2)CC2CCC(C(=O)O)CC2)cc1 (stereo not drawn),-1,6,-7,-2,10
Cc1cc(N)c(C)c([N+](=O)[O-])c1C,-6,5,-1,·,31*
CC(C)CC(C(=O)NCc1ccccn1)N1C(=O)c2ccccc2C1=O (stereo not drawn),-2,-11,42*,·,-1
Cc1cc(NC(=O)CCc2ccc(C)o2)no1,0,0,31*,·,-11
C[C@H](CO)N1C[C@H](C)[C@H](CN(C)C(=O)Nc2ccc(C(F)(F)F)cc2)Oc2ccc(NS(=O)(=O)c3cccs3)cc2CC1=O,·,·,·,1,·
CN(C)c1ccc(N=Nc2ccc3ncccc3c2)cc1,1,-2,59*,2,0
c1ccc(Oc2cc(-c3ccccc3)ncn2)cc1,3,-2,50*,·,13
CCCCOC(=O)Nc1ccc(N2CCCCC2)cc1,2,0,46*,·,-24
O=C(NCc1ccc(F)cc1)c1cc2c(s1)CCCC2,0,13,1,·,7
O=[N+]([O-])c1ccc(/C=N/Nc2ccnc3cc(Cl)ccc23)o1,21,1,2,-1,-77
CO[C@H]1CN(C)C(=O)c2ccc(NC(C)=O)cc2OC[C@H](C)N(C(=O)c2cnccn2)C[C@H]1C,·,·,·,-2,·
Clc1ccc(-c2nnsc2SCc2ccccc2)cc1,6,0,36*,·,-5
CCOC(=O)C1=C(CSc2nc(-c3ccccc3)ccc2C#N)OC(N)=C(C#N)C1c1ccc(OC)cc1 (stereo not drawn),0,2,43*,·,-69
O[Si](CCCN1CCCCC1)(c1ccc(F)cc1)C1CCCCC1 (stereo not drawn),3,1,9,8.8*,-3
CC1(Cc2cc(Cl)ccc2C(F)(F)F)C(=O)Nc2c(Cl)cccc21 (stereo not drawn),2,·,-12,1,9
COC(=O)c1ccc2nc(-c3ccc(C)cc3)c(Cc3cccc(F)c3)n2c1,2,·,41*,2,-10
CCCc1nc2ccccc2c(C(=O)OCC(=O)NCc2ccc3c(c2)OCO3)c1CC,2,-2,-3,9.0*,-4
COc1ccc(S(=O)(=O)N(C(=O)C(C)C)c2ccc3oc(=O)sc3c2)cc1,-2,6,21,11*,-1
COc1ccc(CN2CCN(Cc3ccco3)CC2)cc1,0,2,40*,2,1
CCOC(=O)c1nn(-c2ccccc2)c(C#N)c1N,0,-2,-5,·,39*
O=C(Nc1nnc(SCc2ccc(Cl)cc2)s1)c1ccco1,-2,0,-14,·,3
CN(C)c1ccc(N=Nc2cccc3ccoc23)cc1,1,8,29,-1,3
CC(C)(C)OC(=O)N1CCC(NC(=O)c2[nH]cnc2C(=O)Nc2cccc(Cl)c2)CC1,-1,5,3,3,33*
SMILES,MPTP block,ATG4B inh,SKN-1 block,F508del corr,CendR NRP1 mod
COc1ccc(C(=O)Nc2ccccc2C(=O)Nc2ccccc2)cc1,1,·,6,8.8*,8
CO[C@@H]1CN(C)C(=O)c2ccc(NC(=O)CC(F)(F)F)cc2OC[C@@H](C)N(C(=O)c2ccccc2F)C[C@@H]1C,·,·,·,-2,·
C[C@@H]1CN([C@@H](C)CO)C(=O)Cc2cc(NS(=O)(=O)c3cn(C)cn3)ccc2O[C@H]1CN(C)C,·,·,·,-2,·
OC[C@@H]1CN(Cc2cccs2)C[C@H](n2cnc3c(N4CCN(c5ccccc5)CC4)ncnc32)O1,0,·,11,-1,-9
C[C@@H]1CCCCO[C@@H](CN(C)C(=O)c2ccccc2)[C@H](C)CN([C@@H](C)CO)C(=O)c2cc(NS(=O)(=O)c3ccc(F)cc3)ccc2O1,·,·,·,2,·
O=C(N[C@H]1CC[C@H](CC(=O)N2CCc3ccccc3C2)O[C@H]1CO)C1CCOCC1,·,·,·,2,·
COC(=O)c1ccsc1NC(=O)CN1CCN(Cc2ccc3c(c2)OCO3)CC1,-2,10,15,·,1
c1ccc2c(Nc3nc4c(s3)CCCC4)cccc2c1,0,30,45*,·,-1
COC(=O)/C=C/c1ccccc1S(=O)(=O)N(Cc1ccccc1)Cc1ccco1,-2,0,-5,8.3*,17*
C[C@@H]1CN([C@@H](C)CO)C(=O)c2cccc(NS(C)(=O)=O)c2O[C@H]1CN(C)Cc1ccc(C(=O)O)cc1,-2,-14,4,0,26*
CCOC(=O)c1c(-c2ccc(-c3ccccc3)cc2)csc1NC(=O)CNCCN(C)C,-3,9,52*,0,9
C[C@H]1CN([C@@H](C)CO)S(=O)(=O)c2ccc(C#CC3CC3)cc2O[C@H]1CN(C)C(=O)C1CCCCC1,·,·,·,-1,·
O=C(O)C1C(C(=O)Nc2ccc(Cl)cc2)C2C=CC1C21CC1 (stereo not drawn),1,-7,9,·,28*
CCOc1ccc(CN2CCN(Cc3[nH]c4ccccc4c3C)CC2CCO)cc1 (stereo not drawn),-3,-7,9,2,38*
O=C(O)CSCC(=O)Nc1ccc(S(=O)(=O)N2CCCCC2)cc1,-2,-4,26,·,4
CC(=O)N1CCN(c2ccc(NCc3cccc4ccccc34)cc2)CC1,-2,-5,-4,1,7
CC(C)(C)OC(=O)C[C@H]1C/C=C\C[C@H](CC(=O)N(CCO)Cc2ccccc2)C(=O)N[C@@H](Cc2ccccc2)COC1=O,0,-1,2,1,30*
CC(=O)c1ccc2noc(-c3ccc(F)cc3)c2c1,0,-13,2,1,37*
Clc1ccc(-c2nnc(SCc3ccon3)o2)c(Cl)c1,-1,-1,37*,·,0
Cc1noc(C)c1NC(=O)Nc1cccc2c1O[C@@H](CN(C)Cc1ccncc1)[C@@H](C)CN([C@H](C)CO)C2=O,·,·,·,-4,·
CCNC(=O)C[C@H]1CC[C@@H]2[C@H](COc3ccc(NC(=O)c4ccc(C(F)(F)F)cc4)cc3C(=O)N2C)O1,·,·,·,0,·
CN1[C@@H]2Cn3c(ccc(C4=CCCCC4)c3=O)[C@H]1[C@@H](C(=O)NCc1cccc(F)c1)[C@@H]2CO,·,·,·,0,·
c1ccc(CCN(Cc2ccccc2)Cc2nc(C3CC3)no2)cc1,2,8,1,8.9*,-9
C[C@H](CO)N1C[C@H](C)[C@H](CN(C)Cc2ccc(C(F)(F)F)cc2)Oc2ccc(NC(=O)CCCN(C)C)cc2C1=O,·,·,·,4,·
CC(C)(C)OC(=O)N1CCC(NC(=O)c2nc[nH]c2C(=O)NC2CCN(C(=O)OC(C)(C)C)CC2)CC1,0,5,0,-1,-4
Cc1cc(NC(=O)CSc2nnc(-c3ccncc3)n2-c2ccc(F)cc2)no1,0,-1,42*,1,-14
